Autofluor counter: compound fluorescence in toxin protease inhibitor counterscreen; compound autofluorescence counterscreen, microsphere flow cytometry; stronger effect = higher value; fluorescence intensity (concentration not given with the values); 360,000 compounds, 3.1% hits; in the data active = fluorescence intensity above about 16000; inconclusive = no clear call, values can overlap the other calls
MazF activator: activators of E. coli MazEF toxin-antitoxin RNase, primary screen, biochemical, fluorescence, uHTS; Endoribonuclease toxin MazF (Escherichia coli (strain K12)), P0AE70; FAM/BHQ RNA-DNA oligo cleavage fluorescence, 5 h; activation, % at 20 µM; 350,000 compounds, 0.32% hits; AID 504720, 2011; in the data active = activation above about 50%
Anthrax LF prot: Bacillus anthracis LF protease inhibitors, primary screen, biochemical, multiplex microsphere, MLPCN library; AID 588501, 2011; multiplex microsphere protease cleavage assay; inhibition, % at 10 µM; 360,000 compounds, 0.12% hits; Lethal factor (Bacillus anthracis), P15917; in the data active = inhibition above about 30%; inconclusive = no clear call, values can overlap the other calls
Target sequence (P15917 whole entry, looked up): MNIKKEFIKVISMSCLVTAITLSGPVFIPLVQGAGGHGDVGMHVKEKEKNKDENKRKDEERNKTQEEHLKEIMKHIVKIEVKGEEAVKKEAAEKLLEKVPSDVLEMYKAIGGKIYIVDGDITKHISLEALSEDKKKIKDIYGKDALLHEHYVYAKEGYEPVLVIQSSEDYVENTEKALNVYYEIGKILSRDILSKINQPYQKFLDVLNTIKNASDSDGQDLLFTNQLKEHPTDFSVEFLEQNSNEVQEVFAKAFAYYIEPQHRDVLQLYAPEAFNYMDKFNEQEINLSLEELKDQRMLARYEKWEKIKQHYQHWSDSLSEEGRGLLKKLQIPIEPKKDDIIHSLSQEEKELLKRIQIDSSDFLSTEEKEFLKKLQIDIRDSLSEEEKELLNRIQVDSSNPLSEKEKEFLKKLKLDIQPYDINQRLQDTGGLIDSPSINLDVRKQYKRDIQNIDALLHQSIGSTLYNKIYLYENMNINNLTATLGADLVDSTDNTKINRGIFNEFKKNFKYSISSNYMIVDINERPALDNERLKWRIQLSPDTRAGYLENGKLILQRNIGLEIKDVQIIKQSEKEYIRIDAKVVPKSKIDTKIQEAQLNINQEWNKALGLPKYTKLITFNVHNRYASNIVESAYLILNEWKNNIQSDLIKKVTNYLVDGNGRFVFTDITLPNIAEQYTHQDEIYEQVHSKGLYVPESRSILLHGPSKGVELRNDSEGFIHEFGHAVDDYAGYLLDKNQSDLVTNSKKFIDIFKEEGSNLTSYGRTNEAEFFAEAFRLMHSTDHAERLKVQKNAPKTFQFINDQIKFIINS
BoNT-A LC inh2: BoNT/A light chain protease inhibitors, primary screen, biochemical, flow cytometry, MLPCN library | Botulinum neurotoxin type A light chain protease (Clostridium botulinum A str. ATCC 3502) | multiplex microsphere protease substrate cleavage | inhibition, % at 10 µM | 360,000 compounds, 0.17% hits; in the data active = inhibition above about 30%; inconclusive = no clear call, values can overlap the other calls
BoNT-F LC inh: BoNT/F light chain protease inhibitors, primary screen, biochemical, flow cytometry, MLPCN library. Botulinum neurotoxin type F light chain protease (Clostridium botulinum). 360,000 compounds, 0.22% hits. Multiplex microsphere protease cleavage assay. inhibition, % at 10 µM; in the data active = inhibition above about 35%, passing the limit was not always enough; inconclusive = no clear call, values can overlap the other calls
BoNT-A LC CP1: BoNT/A light chain protease inhibitors, confirmation, biochemical, flow cytometry, cherry pick 1. AID 602139, 2011. shares compounds with BoNT-F LC inh. inhibition, % at 10 µM. 720 compounds, 3% hits. multiplex microsphere protease assay; in the data active = inhibition above about 32%
BoNTF LC inh 1: BoNT/F light chain protease inhibitors, confirmation, biochemical, flow cytometry, cherry pick 1. AID 602140, 2011. 720 tested, under 10 active. inhibition, % at 10 µM. multiplex microsphere protease cleavage assay. shares compounds with BoNT-F LC inh; call rule not given here
Anthrax LF CP1: Bacillus anthracis LF protease inhibitors, confirmation, biochemical, multiplex microsphere, cherry pick 1 | shares compounds with BoNT-F LC inh | multiplex microsphere protease cleavage assay | inhibition, % at 10 µM | 720 tested, under 10 active | AID 602142, 2011; call rule not given here
BoNT-A LC CP2: BoNT/A light chain protease inhibitors, confirmation, biochemical, flow cytometry, cherry pick 2; shares compounds with BoNT-A LC inh2; multiplex microsphere protease cleavage assay; inhibition, % at 10 µM; 150 compounds, 10% hits; AID 602325, 2012; in the data active = inhibition above about 24%
Anthrax LF CP2: Bacillus anthracis LF protease inhibitors, confirmation, biochemical, multiplex microsphere; shares compounds with BoNT-A LC inh2; multiplex microsphere protease cleavage assay; inhibition, % at 10 µM; 150 compounds, 7% hits; AID 602327, 2012
BoNTF LC inh 2: BoNT/F light chain protease inhibitors, confirmation, biochemical, flow cytometry, cherry pick 2; inhibition, % at 10 µM; AID 602336, 2012; shares compounds with BoNT-A LC inh2; multiplex microsphere protease cleavage assay; 150 compounds, 7% hits
Each line names hits and unclear results; the compound was inactive in the other large screens (follow-up assays come after a bar, where shown). Shown are actives, neighbours in structure and some others; about 3.6% of the full set was active somewhere. Rule as the data show it, unless noted: active = inhibition above about 25%; inactive = the rest.

CC(=O)NC1(C(F)(F)F)N=C(c2ccccc2)NC1=O (centres undefined)	none
COc1ccc(C(CNC(=O)c2cccc(S(=O)(=O)N3CCCCC3)c2)N2CCCC2)cc1 (centres undefined)	none | BoNT-A LC CP2 inactive | Anthrax LF CP2 inactive | BoNTF LC inh 2 inactive
COc1ccc(C(CNC(=O)c2ccc(OC)c(S(=O)(=O)N3CCCC3)c2)N2CCCC2)cc1 (centres undefined)	Autofluor counter 21380, BoNT-F LC inh 40 | BoNT-A LC CP2 inactive | Anthrax LF CP2 inactive | BoNTF LC inh 2 inactive
O=C(Cc1ccccc1)c1ccccn1	BoNT-A LC inh2 33 | BoNT-A LC CP2 33 | Anthrax LF CP2 29 | BoNTF LC inh 2 inactive
O=C(CNS(=O)(=O)c1ccc(Br)s1)NCCc1ccc(Cl)cc1	none
CN1CCN(c2nc(C(N)=O)cc(-c3ccccc3)n2)CC1	BoNT-F LC inh 36.0 | BoNT-A LC CP1 inactive | BoNTF LC inh 1 inactive | Anthrax LF CP1 inactive
CCOC(=O)Cn1cc(/C=N/N2C(=O)C3C4C=CC(C4)C3C2=O)c2ccccc21 (centres undefined)	none
CCN(CC)c1ccc2cc(C(=O)c3cccs3)c(=O)oc2c1	Anthrax LF prot 33, BoNT-A LC inh2 54 (no result: MazF activator) | BoNT-A LC CP2 inactive | Anthrax LF CP2 inactive | BoNTF LC inh 2 inactive
COc1ccc(-c2cc3c(c4c2ccn4C)C2CCC3C2)cc1 (centres undefined)	none (no result: MazF activator) | BoNT-A LC CP2 inactive | Anthrax LF CP2 inactive | BoNTF LC inh 2 inactive
COc1ccc2c(c1)nc(-c1cccc(Br)c1)c(=O)n2C(c1ccccn1)c1nc2ccccc2[nH]1 (centres undefined)	BoNT-A LC inh2 30 (no result: MazF activator) | BoNT-A LC CP2 inactive | Anthrax LF CP2 inactive | BoNTF LC inh 2 inactive
CCOc1ccc(CC2c3cc(OCC)c(OCC)cc3CCN2C(=O)CN2CCN(C)CC2)cc1OCC (centres undefined)	BoNT-F LC inh 35 | BoNT-A LC CP1 inactive | BoNTF LC inh 1 inactive | Anthrax LF CP1 inactive
O=C(Nc1cccn(Cc2c(Cl)cccc2Cl)c1=O)c1ccc(Cl)cc1Cl	none
COc1cccc(-c2cc3c(c4c2ccn4C)C2CCC3C2)c1 (centres undefined)	none (no result: MazF activator) | BoNT-A LC CP2 inactive | Anthrax LF CP2 inactive | BoNTF LC inh 2 inactive
COc1ccc(-c2nc3cc(C)c(Br)c(C)n3c2Cc2ccccc2C(F)(F)F)cc1OC	none (no result: MazF activator) | BoNT-A LC CP2 inactive | Anthrax LF CP2 inactive | BoNTF LC inh 2 inactive
COc1ccc(C(CNC(=O)c2cc(S(=O)(=O)N3CCCCC3)ccc2C)N2CCCC2)cc1 (centres undefined)	Autofluor counter 19413, BoNT-F LC inh 45 | BoNT-A LC CP2 inactive | Anthrax LF CP2 inactive | BoNTF LC inh 2 35
O=C(Nc1scc(-c2ccccc2)c1C(=O)O)c1ccccc1F	BoNT-F LC inh inconclusive
Cc1cc(C)n(CC(O)Cn2c(C)c(C)c3ccccc32)n1 (centres undefined)	BoNT-F LC inh 35 | BoNT-A LC CP1 inactive | BoNTF LC inh 1 inactive | Anthrax LF CP1 inactive
CC(Oc1ccccc1F)c1nnc(SCC(=O)c2c(N)n(C3CC3)c(=O)[nH]c2=O)o1 (centres undefined)	Anthrax LF prot 98, BoNT-A LC inh2 96, BoNT-F LC inh 91 | BoNT-A LC CP2 inactive | Anthrax LF CP2 inactive | BoNTF LC inh 2 inactive
CC(=O)c1cnc(Oc2cc(Cl)ccc2Cl)nc1C	none
O=C(N/N=C/c1c(Cl)cccc1Cl)c1cccc(F)c1	none
CCCN1CCc2c(sc3nc(SC)n(-c4ccccc4)c(=O)c23)C1	BoNT-A LC inh2 33 | BoNT-A LC CP1 inactive | BoNTF LC inh 1 inactive | Anthrax LF CP1 inactive
N/C(=N\OC(=O)/C=C/c1ccccc1)c1cccnc1	none
Cc1cc2cc(CNC(=O)Nc3ccc(Cl)c(Cl)c3)ccc2n1C	BoNT-A LC inh2 35 | BoNT-A LC CP2 inactive | Anthrax LF CP2 inactive | BoNTF LC inh 2 inactive
CCCCn1c(N)c(N(CC)C(=O)c2cc3c(s2)CCCCC3)c(=O)[nH]c1=O	none
Cc1cccc(Oc2ccc3c(c2)cc(C(=O)O)n3C)c1	none
Cc1cc(C)c(S(=O)(=O)N2CCN(c3ccc([N+](=O)[O-])c(NCC4CCCO4)c3)CC2)c(C)c1 (centres undefined)	none
Clc1cccc(Cl)c1-c1noc(CN2CCOCC2)n1	Anthrax LF prot 36.1, BoNT-A LC inh2 inconclusive, BoNT-F LC inh inconclusive | BoNT-A LC CP1 inactive | BoNTF LC inh 1 inactive | Anthrax LF CP1 inactive
COC(=O)[C@@H](NCc1ccc(B(O)O)cc1)C(C)C	none
COc1ccccc1C(CNC(=O)c1ccc(C)c(S(=O)(=O)N2CCCCC2)c1)N1CCCC1 (centres undefined)	Autofluor counter 71619 | BoNT-A LC CP2 inactive | Anthrax LF CP2 inactive | BoNTF LC inh 2 25
CC(C)(C)c1cc(C(=O)CCN2CCOCC2)cc(C(C)(C)C)c1O	none | BoNT-A LC CP1 inactive | BoNTF LC inh 1 inactive | Anthrax LF CP1 inactive
COc1ccccc1Oc1ccc2c(c1)C(=O)N(CC(=O)O)C2=O	BoNT-F LC inh 37.5 | BoNT-A LC CP1 inactive | BoNTF LC inh 1 inactive | Anthrax LF CP1 inactive
Cc1cccc(NC(=O)NCc2ccc3[nH]c(C)cc3c2)c1	BoNT-A LC inh2 50 | BoNT-A LC CP2 inactive | Anthrax LF CP2 inactive | BoNTF LC inh 2 inactive
CN(C)CCC1(c2ccccc2)CCN(C)C1=O (centres undefined)	none
O=C(C[n+]1ccc(C(=O)c2ccccc2)cc1)Nc1ccccc1OC(F)F	Anthrax LF prot 64, BoNT-A LC inh2 55 | BoNT-A LC CP2 inactive | Anthrax LF CP2 inactive | BoNTF LC inh 2 inactive
COc1ccc(-c2cc3ccccc3n2CC(O)Cn2nc(C)cc2C)cc1 (centres undefined)	Anthrax LF prot 49, BoNT-A LC inh2 152 | BoNT-A LC CP1 inactive | BoNTF LC inh 1 inactive | Anthrax LF CP1 inactive
